Consider 40 molecules from PubChem BioAssay (NCI).

Compounds without any hit were thinned out: in the full panel of roughly 83,000, 20% have a hit.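 Results are percent growth after 48 hours of single-concentration exposure. 100 means growth as in untreated cells, lower positive values show inhibition; negative values down to -100 show cell death.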 Calls of active or inactive are those of the source. Rule for the calls: active = growth percent below 10; inactive = the rest.

The assay relates to HL-60(TB) leukemia. Description: NCI-60 one-dose screen, 48 h (100 = growth as untreated, 0 = no growth, -100 = all killed). To be noted: 10 µM unless noted.
Consider `Cc1cc(CSc2ccc(Cl)cc2)ccc1N`, for which the growth is 3.9% (active).
For `CCOC(=O)CCCS(C)(=O)=O` the value was 117% (inactive); for `COC(=O)[C@]12CC[C@@H](C)[C@H](C)[C@@H]1C1=CC[C@@H]3[C@@]4(C)C(C=O)=C[C@@](C)(COC(=O)c5ccco5)[C@@H]4[C@H](O)C[C@@]3(C)[C@]1(C)CC2`, -21.9% (active).
Turning to `Cc1c(C(=N)C(C#N)C#N)c(=N)oc2c1ccc1ccccc12`, the growth was 65.2% (inactive).
Take `COc1cc(CCn2nnc3c(NCCCCO)ncnc32)cc(OC)c1`: the growth is 133% (inactive).
With `CC[C@H](Nc1ncnc(N)c1C(N)=O)c1nc2cccc(NCc3ccc(C(=O)NO)cc3)c2c(=O)n1-c1ccccc1` the figure was 126% (inactive); with `CCN(CC)Cc1cc(Nc2ccnc3cc(Cl)ccc23)ccc1O`, 94.5% (inactive); with `Nc1ccc(-c2cc3c(NCc4ccccc4)ncnc3s2)cc1`, 85.5% (inactive).
On to `O=C(O)c1ccc(-n2cc(/C=N/Nc3ccccc3)c(-c3ccc(F)cc3F)n2)cc1`, for which the growth is 15.1% (inactive).
For `C=C(C)[C@@H]1C/C=C(/C=O)CC[C@@H]2O[C@@]2(C)CC/C=C(\C)CC1` the value was 162% (inactive).
Consider `COc1cc2c(Oc3ccc(NC(=O)C4(C(=O)Nc5ccc(F)cc5)CC4)cc3F)ccnc2cc1OCCCN1CCOCC1`, for which the growth is -21.4% (active).
With `COc1ccc(NC(=O)/C=C(C)/C=C/C=C(C)/C=C/C2=C(C)CCCC2(C)C)cc1` the figure was 5.62% (active); with `CN1C(=O)CN2CCc3ccccc3C2c2cc(Cl)ccc21` (stereo not given), 86.8% (inactive); with `Cc1ccc(C(=O)NCCNc2nccc(-c3c(-c4cccc(F)c4)nc4sccn34)n2)cc1`, 95.5% (inactive).
For `CCN(CC)Cc1cc(Nc2ccnc3ccc(OC)cc23)ccc1O` the value was 32.5% (inactive); for `CC(=O)c1c(Nc2ccc(F)c(F)c2F)[nH]c2c(F)cc(F)cc2c1=O`, -48% (active); for `O=c1c2c3c(sc2nc(N/N=C/c2ccc(Br)cc2)n1Cc1ccccc1)CCCC3`, 71.2% (inactive).
With `COc1ccc2nc3c(cc2c1)C(=O)CC(C(F)(F)F)C3` (stereo not given) the figure was -15.1% (active); with `COc1ccc(S(=O)(=O)N2CCCCC2)cc1NC(=O)c1[nH]c(C)c2c1CCCCC2=O`, -10.9% (active); with `CCOC(=O)C(C(C)=O)c1nc2sc3cc(Cl)c(Cl)cc3n2c(=O)c1C#N` (stereo not given), 100% (inactive).
For `COc1cc2ncn3c(=O)c4c5c(sc4nc3c2cc1OC)CCCC5`, the growth was 106% (inactive).
For the molecule `O=C(O)CSCc1nc2ccccc2[nH]1`, the growth was 136% (inactive).
On to `Fc1ccc([I+]c2ccc(F)cc2)cc1`, for which the growth was 54.5% (inactive).
With `CC1CCN(C(=O)CCCl)c2ccccc21` (stereo not given) the figure was 112% (inactive); with `Oc1c(Cl)cc(Cl)cc1C(c1cc(Cl)cc(Cl)c1O)C(Cl)(Cl)Cl`, 1.53% (active).
With `COc1ccc(NC(=O)CSc2nnc(-c3cc(-c4ccc(S(N)(=O)=O)cc4)nc4ccccc34)n2-c2ccccc2)cc1` the figure was 65.1% (inactive); with `O=S(=O)(NCCCNc1cc(-c2cn(-c3ccccc3)nc2-c2cccc(O)c2)ccn1)c1ccc(C(F)(F)F)cc1`, 25% (inactive); with `COc1cccc(/C=N/NC(=O)c2ccccc2Nc2ccnc(C(F)(F)F)c2)c1O`, 34.8% (inactive).
Consider `Cn1cc(-c2nc(-c3c[nH]c4ccncc34)cs2)c2cc(F)ccc21`, for which the growth is -55.3% (active).
For `CC1(C)N=C(N)N=C(N)N1c1ccc(Cl)c(Cl)c1` the value was 35.7% (inactive).
With `C=CC[n+]1c(/C=C2\Sc3ccccc3N2C)sc(-c2ccccc2)c1-c1ccccc1` the figure was -25.5% (active).
For `c1csc(-c2[nH]nc3c2CCc2ccccc2-3)c1` the value was 132% (inactive).
As to `N#Cc1c2ccccc2c2n1-c1ccccc1OC(c1ccccc1)C2=O` (stereo not given), the growth was 43.4% (inactive).
With `CCCc1cccc(CCC)c1O` the figure was 105% (inactive); with `COc1ccc(NC(=O)CSc2nc(-c3ccc(OC)c(OC)c3)cc(-c3cc(OC)c(OC)c(OC)c3)n2)cc1`, 115% (inactive).
With `C#COc1cccc(Nc2ncnc3cc(NC(=O)[C@@H](C)Cl)ccc23)c1` the figure was 10.9% [6.25 µM] (inactive).
With `O=c1oc2ccc(F)cc2c(=O)n1-c1ccc(Cl)cc1F` the figure was -45.3% (active); with `O=C1CCC(=O)N1C1CCCCC1`, 92.5% (inactive).
Take `CCOc1ccc(N2C(=O)CCSC2=S)cc1`: the growth was 99.7% (inactive).
With `NC(=O)c1cc(I)ccc1NC(=O)/C=C/c1ccccc1Cl` the figure was -34.5% (active).
